Results published in PubChem BioAssay AID504843 (Broad Institute, 2011).
The whole screen tested about 1,200 compounds, of which about 360 (30%) were called active. No rule for the calls is given here. The list is a sample of the results. Where a call stands in place of a potency, no number is given. Potency and affinity values are given separately.

Test: antibacterial activity by ATP level – BacTiter-Glo luminescence, cherry-picked samples, counter-screen, dose response (AID 504843);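 also: growth measured after 8 h incubation at 30 °C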
Conditions: bacterial growth; series mostly up to 15 µM

| Compound | outcome |
| --- | --- |
| CN(Cc1cn[nH]c1-c1ccc(-c2ccccc2)cc1)CC1CCOCC1 | inactive |
| COc1ccc2c(c1)c1c3n2CCN(C)C3=NCC1 | inactive |
| CC(C)C(C(=O)NC1CCCC1)N(CC1CCCO1)C(=O)CNS(=O)(=O)c1ccccc1 (stereo not given) | inactive |
| CCCCC(=O)N(c1ccc(C)c(C)c1)C1C=CS(=O)(=O)C1 (stereo not given) | inactive |
| COc1ccccc1N(CC(=O)NC1CCCC1)C(=O)c1csnn1 | inactive |
| COc1cc(CNc2ccc3[nH]c(=O)[nH]c3c2)ccc1OCC(=O)NC(C)(C)C | inactive |
| Cc1nc2ccccn2c1/C(O)=C1\C(=O)C(=O)N(CCN(C)C)C1c1ccco1 (stereo not given) | inactive |
| CCN(C[C@H]1N[C@@](Cc2ccccc2)(C(=O)OC)[C@H]2C(=O)N(C)C(=O)[C@@H]12)C(C)=O | inactive |
| CCOCCOc1nc2c(c(=O)n(C)c(=O)n2C)n1Cc1ccc(C)cc1 | inactive |
| CCc1cccc2c1NC(=O)C2(O)N1CCCC(C)C1 (stereo not given) | inactive |
| COc1ccc(/C=C/C(=O)Nc2ccccc2C(=O)O)cc1OC | inactive |
| CCOC(=O)c1ccccc1NC(=S)N1CC(C)CC(C)C1 (stereo not given) | inactive |
| CC1(C)CC(=O)c2cc3c(nc2C1)CC(C)(C)CC3=O | inactive |
| CC(C)NC(=O)CN1CCN(C(=O)c2ccc3oc(CCCc4ccccc4)nc3c2)CC1 | inactive |
| Cc1nn(C)c(C)c1S(=O)(=O)N(CC(=O)NCCCN1CCC(C)CC1)c1ccc(C(C)C)cc1 | inactive |
| O=C(CSc1ncnc2ccccc12)NCc1ccco1 | inactive |
| O=C(CN(Cc1ccccc1Cl)C(=O)CNS(=O)(=O)c1ccc(F)cc1)NCC1CCCO1 (stereo not given) | inactive |
| COc1ccccc1N1CCN(C(=O)CSc2nnc(NC(=O)C(C)C)s2)CC1 | inactive |
| Cc1ccc(Cn2c(=O)oc3ccccc32)cc1 | inactive |
| Cc1cccc(NC(=S)N/N=C/c2c[nH]c3ccccc23)c1 | inactive |
| CC1CCCN(C(=O)c2nn(C)c3c2CSc2ccccc2-3)C1 (stereo not given) | inactive |
| CCCC(=O)NC1=C(C#N)C2(CCCC2)Cc2ccccc21 | inactive |
| O=C(NCCNC(=O)c1ccccc1F)c1ccccn1 | inactive |
| COc1ccccc1NC(=S)NC1CC2CCC1C2 (stereo not given) | inactive |
| COc1ccccc1NC(=O)NCCCCc1ccccc1 | inactive |
| Cc1cc(C)n2nc(SCC(=O)N3CCN(c4ccccc4)CC3)nc2n1 | inactive |
| O=C(CN1CCN(c2ccccc2)CC1)N1N=CCC1c1ccccc1 (stereo not given) | inactive |
| CCCSc1nnc(CNS(=O)(=O)c2ccc(C)cc2)n1C | inactive |
| CCN(CC)S(=O)(=O)c1ccc(OC)c(NC(=O)c2ccc(=O)[nH]c2)c1 | inactive |
| COC(=O)[C@H](CC(C)C)N(Cc1ccccc1)S(=O)(=O)N(Cc1ccccc1)[C@@H](CC(C)C)C(=O)OC | inactive |
